Data taken from PubChem BioAssay AID2685 (National Center for Advancing Translational Sciences (NCATS), 2010).
Hit rate of the full screen: of about 320,000 compounds, about 2,100 (0.66%) were called active. Roughly 53% stayed inconclusive and do not appear here. Calls come from the whole dose curve; as a rule, active = well fitted inhibition curve with a large enough effect in the signal ratio, with a control signal flat (not every such curve was filed as active); inconclusive = small, poorly fitted or top-dose-only effect, or effect the other way, or a change in a side signal; inactive = flat fitted curve, though single readings scatter; the % refers to the signal ratio. Shown is part of a subset that was picked to be rich in actives.

Assay: qHTS Assay for Lipid Storage Modulators in Drosophila S3 Cells;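 for cell number change: cells counted by Cell Tracker Red CMTPX staining in the red channel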; for lipid storage change, negative = inhibition: % is set by controls: 0 for no effect and ±100 for the full control effect
Details: BODIPY lipid droplet fluorescence, 18-24 h, cells fed with added oleic acid; cell number change: measured here: cell count max response; series mostly up to 46.1 µM; lipid storage change, negative = inhibition: at the top concentration
Outline: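 Laser-scanning cytometry quantifies lipid droplet accumulation (500–530 nm total intensity; droplet/cell object ratio) in oleic acid-fed (400 uM added) Drosophila S3 cells treated with a concentration series. 20 uM Triacsin C defined 100% inhibition.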
Potency is the fitted concentration of half-maximal effect.

| Compound | lipid storage change, negative = inhibition | cell number change | outcome | Potency |
| --- | --- | --- | --- | --- |
| Cc1onc(-c2ccccc2Cl)c1C(=O)Oc1cc(N)n(S(=O)(=O)c2ccc(F)cc2)n1 | -2.64% (inactive) | -4.68% |  |  |
| C=CCn1c(SCc2ccc3c(c2)OCO3)nc2scc(-c3ccco3)c2c1=O |  | -2.61% | inactive |  |
| Cc1ccc(C)c(S(=O)(=O)NCc2ccc(C(=O)N3CC(C)OC(C)C3)cc2)c1 (stereo not drawn) | -12.4% (inactive) | -9.56% |  |  |
| O=C(Nc1ncc(Cc2cccc(C(F)(F)F)c2)s1)C1CCCO1 (stereo not drawn) | -2.84% (inactive) | -4.39% |  |  |
| c1ccc(N2CC[N+]3(CCCC3)CC2)nc1 | 3.09% (inactive) | 0.943% |  |  |
| Fc1ccc(NC(=S)N2CCCc3ccccc32)cc1 |  | -5.16% | inactive |  |
| CN1CCN(NC(=O)c2ccc(S(=O)(=O)N3CC4(C)CC3CC(C)(C)C4)cc2)CC1 (stereo not drawn) | -1.05% (inactive) | 3.86% |  |  |
| CN(c1ccccc1)C(c1ccc(F)cc1)c1nnnn1CC1CCCO1 (stereo not drawn) |  |  | inactive |  |
| CCOc1cc(C(=O)N2CCC(CC3CC(c4cccc(Br)c4)=NO3)(C(=O)NCC3CCCCC3)CC2)cc(OCC)c1OCC (stereo not drawn) |  | 23.9% |  | 2.06 µM (active) |
| COCCNC(=S)Nc1ccc(S(=O)(=O)Nc2ncccn2)cc1 | 6.38% (inactive) |  |  |  |
| Cn1cccc2[nH]c(=O)nc1-2 | -8.1% (inactive) | 10.2% |  |  |
| COc1cc(S(=O)(=O)NCc2ccccn2)c(OC)cc1Cl | 1.56% (inactive) | 4.19% |  |  |
| CC1(C)CC(N2CCOCC2)=CC(=[N+]2CCOCC2)C1 | -5.61% (inactive) | 3.66% |  |  |
| COC(=O)c1ccc(NC(=O)CSc2nc3[nH]ncc3c(=O)[nH]2)cc1 | -11.4% [at 0.0737 µM] (inactive) |  |  |  |
| Cc1nnc(SCC(=O)N2CCN(S(=O)(=O)c3ccc(Cl)cc3)CC2)n(N)c1=O | 14.5% (inactive) | -9.35% |  |  |
| Cc1c(C#N)sc(C(N)=O)c1C | -3.02% (inactive) | 10.5% |  |  |
| NC(=O)c1nsc(C(=O)N(CC(=O)NC2CCCCC2)c2ccc(Cl)cc2)c1N |  | -2.56% |  | 14.6 µM (active) |
| O=C1CC(N2CCN(c3ccc(F)cc3)CC2)C(=O)N1c1ccc(F)cc1 (stereo not drawn) | 0.693% (inactive) | -10.9% |  |  |
| CCn1nc(NS(=O)(=O)c2ccccc2)c2cc3cccc(C)c3nc21 |  | -3.04% | inactive |  |
| COc1ccc(/C=N/NC(=O)CCN2CCCCC2c2cccnc2)cc1Cn1cc([N+](=O)[O-])cn1 (stereo not drawn) |  | -16.7% | inactive |  |
| COc1cc(-c2nc(C(=O)NC3CCCCC3)cc3c2[nH]c2ccccc23)cc(OC)c1OC |  | 13.2% |  | 13 µM (active) |
| COc1ccc(N2C(=O)CSC2c2ccccc2)cc1 (stereo not drawn) | 3.7% (inactive) | 14.6% |  |  |
| CC1Nc2ccc(C(=O)NC3CCCCC3)cc2NC1=O (stereo not drawn) |  | 18.4% |  | 23.1 µM (active) |
| Oc1[nH]c2ccccc2c1N=Nc1c(F)c(F)c(C(F)(F)F)c(F)c1F | -3.87% (inactive) | 14.6% |  |  |

| Compound | lipid storage change, negative = inhibition | cell number change | outcome | Potency |
| --- | --- | --- | --- | --- |
| O=C(O)c1c(Cl)nc2ccccn12 |  | -7.31% |  | 4.61 µM (active) |
| O=C(NCN1CCc2ccccc2C1)c1ccccc1 | 3.53% (inactive) | 0.788% |  |  |
| O=C1CC(c2ccccc2)CC(=NCCO)/C1=C(\O)CCCN1C(=O)c2ccccc2C1=O (stereo not drawn) |  | -9.46% | inactive |  |
| CCNC(=O)CC1SC(=Nc2ccccc2C)N(C)C1=O (stereo not drawn) | 1.25% (inactive) | 12.4% |  |  |
| COc1cc(NC(=S)N(C)CCC#N)c(OC)cc1Cl | 6.78% (inactive) | -2.16% |  |  |
| COc1cccc(/C(O)=C2/C(=O)C(=O)N(CCN(C)C)C2c2ccc(Br)cc2)c1 (stereo not drawn) |  | 3.06% |  | 2.31 µM (active) |
| Cc1cc(C(=O)NCCCN2CCN(c3cc(Cl)ccc3C)CC2)n(-c2ccccc2)n1 | -3.15% [at 9.22 µM] (inactive) | 12.1% |  |  |
| CCC(CC)C(=O)NCCc1ccc(S(N)(=O)=O)cc1 | 0.195% (inactive) | -8.96% |  |  |
| COc1ccc(C(=O)N2CCN(Cc3cc(OC)ccc3OC)CC2)cc1 | -14.3% (inactive) | -3.67% |  |  |
| Cc1ccc(NC(=O)Cn2nc(-c3ccccc3)nc2-c2ccccc2)c(C)c1 | -12.9% (inactive) | -8.2% |  |  |
| COc1cc(C(=O)Oc2ccc(C(=S)N3CCOCC3)cc2)cc(OC)c1OC | -15.9% (inactive) | -0.493% |  |  |
| Cc1nn(Cc2ccc(Cl)cc2)c(C)c1NC(=O)CCCn1nc(C)c([N+](=O)[O-])c1C |  | 3.25% |  | 2.31 µM (active) |
| CCCC(=O)Nc1cc(C(=O)O)ccc1Sc1ccccc1 | -8.07% (inactive) | -3.48% |  |  |
| CCOC(=O)N1CCN(S(=O)(=O)c2ccc3c(c2)SC(C)C(=O)N3)CC1 (stereo not drawn) | -9.6% (inactive) | -22.8% |  |  |
| CC1CCc2nn(CC(=O)NCc3ccco3)cc2C1 (stereo not drawn) | 8.35% (inactive) | -0.142% |  |  |
| CC1CN(C(=O)c2ccc(C(=O)c3ccccc3)cc2)CC(C)O1 (stereo not drawn) | 12.1% (inactive) | -18.7% |  |  |
| O=C(/C=C/Nc1ccc(Br)cn1)c1cccc(OC(F)F)c1 |  | 16.6% | inactive |  |
| COc1ccc(NC(=O)CCN2CCCCC2)cc1 |  | -13.9% |  | 18.4 µM (active) |
| COc1ccc(CN2CCN(C)CC2)cc1OCc1ccccc1 |  | -3.92% |  | 18.4 µM (active) |
| O=C(Cn1c(C(F)(F)F)nc2ccccc21)N=Nc1c(O)[nH]c2ccc(Br)cc12 |  |  | inactive |  |
| O=C(O)C1CCCN1S(=O)(=O)c1ccccc1 (stereo not drawn) | -1.6% (inactive) | 14% |  |  |
| Nc1c(-c2ccc(Cl)cc2)cnn1-c1cccc(C(F)(F)F)c1 | 3.21% (inactive) | 10.7% |  |  |
| O=C(NC(=S)NNC(=O)c1ccco1)c1ccc(F)cc1 |  | 4.58% |  | 18.4 µM (active) |
| OCCNCc1cc(Br)ccc1OCc1ccc(F)cc1 | -27.1% (inactive) | -0.637% |  |  |

| Compound | lipid storage change, negative = inhibition | cell number change | outcome | Potency |
| --- | --- | --- | --- | --- |
| CC(=O)N(/N=C1\Sc2ccccc2C1=O)c1ccccc1 | -19.2% (inactive) | -6.02% |  |  |
| CCCOc1ccc(N2C(=O)C3ON(c4ccccc4)C(CCC)C3C2=O)cc1 (stereo not drawn) |  | 10.7% |  | 18.4 µM (active) |
| N#Cc1c(N)nc2c(c1-c1ccc(F)cc1)c(=O)nc1sccn12 | 23% (inactive) |  |  |  |
| Cc1cc(C)c2nc(N3CCCC(C(=O)NCCN4CCOCC4)C3)sc2c1 (stereo not drawn) | 8.41% (inactive) | -0.96% |  |  |
| CC(C)(C)c1ccc(C(=O)NCc2ccccc2)cc1 | -22.5% (inactive) | -10.5% |  |  |
| CN1/C(=C/C=C(/C#N)C(N)=O)C(C)(C)c2ccccc21 |  | 13.2% | inactive |  |
| COCCN(C(=O)c1ccco1)c1nnc(-c2ccc(F)cc2)s1 | -8.18% (inactive) | 4.04% |  |  |
| COc1ccc(CNC(=O)C/C(C)=N/NC(=O)C23CC4CC(CC(C4)C2)C3)cc1 | 3.76% (inactive) | 9.74% |  |  |
| O=C1/C(=C/c2ccco2)CCC1C1CCCC1 (stereo not drawn) | 0.768% (inactive) | -18.8% |  |  |
| Cc1ccc(CNC(=O)C2CCCN(S(=O)(=O)c3cnc[nH]3)C2)cc1 (stereo not drawn) | -2.15% (inactive) | -11.5% |  |  |
| CCn1ncc(-c2csc(N)n2)c1C |  | 9.82% | inactive |  |
| CC(=O)N1CCN(S(=O)(=O)c2c(C)n(C)c(=O)n(C)c2=O)CC1 | -16.5% (inactive) | 5.18% |  |  |
| Cn1c(C(=O)N2CCN(c3ccc(Cl)cc3)CC2)cc2c(=O)[nH]c3ccccc3c21 | -2.56% (inactive) | 18.3% |  |  |
| O=C(Nc1ccc(F)cc1)N1CCCCCC1 | 11.9% (inactive) | 7.77% |  |  |
| CCOC(=O)N1CCN(C(=O)CCc2cc(OC)c(OC)c(OC)c2)CC1 |  | 18.4% | inactive |  |
| Cn1cccc1/C=C(/C#N)C(N)=S | 10.6% (inactive) | 0.988% |  |  |
| Cc1cc(C)cc(N(CC(=O)NC2CCCCC2)C(=O)c2csnn2)c1 |  | 3.85% |  | 6.51 µM (active) |
| COc1cccc(CN2CC(C(=O)N3CCOCC3)CCC2=O)c1 (stereo not drawn) |  | -3.29% | inactive |  |
| CCS(=O)(=O)N1Cc2ccccc2CC1C(=O)NC(C)C12CC3CC(CC(C3)C1)C2 (stereo not drawn) |  | -29.2% |  | 23.1 µM (active) |
| NC(=O)c1nsc(C(=O)N(CC(=O)NC2CCCC2)c2cnc3ccccc3c2)c1N | -11% (inactive) | -18% |  |  |
| COc1cc2c(cc1OC)C1O[C@](CCCCN3C(=O)c4ccccc4C3=O)(C2)Oc2c1c(=O)oc1ccc(F)cc21 | 16.8% [at 9.22 µM] (inactive) | -5.97% |  |  |
| Cc1cc(C)cc(NC(=S)N2CCC(N(C)CC3CCCO3)CC2)c1 (stereo not drawn) | 2.61% (inactive) | 11.9% |  |  |
| Cc1cccc(CSC2=CS(=O)(=O)c3ccccc3N2)c1 |  | 2.06% | inactive |  |
| CN(CCOc1ccccc1Cl)Cc1ccccc1 |  | -8.5% |  | 23.1 µM (active) |

| Compound | lipid storage change, negative = inhibition | cell number change | outcome | Potency |
| --- | --- | --- | --- | --- |
| CCOC(=O)C(C(=O)NCCCN1CCOCC1)C1CCCCC1 (stereo not drawn) |  | 5.53% | inactive |  |
| CCCCC(CC)C(=O)Nc1ccc(Nc2ccccc2)cc1 (stereo not drawn) | 25% (inactive) | -8.16% |  |  |
| O=C(O)CCc1ccc(-c2ccc(F)cc2)n1Cc1ccco1 |  | -0.476% | inactive |  |
| CC(=O)NC(C)C(=O)OCc1ccc(Cl)cc1Cl (stereo not drawn) |  |  | inactive |  |
| CC1CCN(C(=O)c2ccc3c(Cl)c4c(nc3c2)CCCC4)CC1 | -0.435% (inactive) | 2.72% |  |  |
| O=C(Cc1ccccc1)c1ccc2c(c1)OCCO2 | 2.3% (inactive) | 9.53% |  |  |
| Cc1cc(NC(=O)c2cc([N+](=O)[O-])cc([N+](=O)[O-])c2C)no1 | -8.89% (inactive) | 11.7% |  |  |
| CC(=O)N1CCN(CCN=CC2=C(O)CC(c3cccs3)CC2=O)CC1 (stereo not drawn) |  | -26.6% |  | 20.6 µM (active) |
| COc1cccc(-c2cccc(NC(=O)C3CCN(Cc4ccc(CO)o4)CC3)c2)c1 | -3.31% (inactive) | -8.92% |  |  |
| O=C(Nc1ccccc1C(=O)O)c1ccc(Cl)c(S(=O)(=O)N2CCOCC2)c1 | -15.9% (inactive) | -21% |  |  |
| O=C(CSC1=NS(=O)(=O)c2ccccc2N1)Nc1ccccc1F |  | -3.42% |  | 6.51 µM (active) |
| CCCN1CN(Cc2ccccc2)CC2=C1CC(C)(C)CC2=O |  | -2.17% | inactive |  |
| COc1ccc(CNC(=O)CN(Cc2ccc(Cl)cc2)S(C)(=O)=O)cc1 |  | 15.2% | inactive |  |
| COc1ccc(S(=O)(=O)N2CCOC2CNC(=O)C(=O)NCC(C)C)cc1 (stereo not drawn) | 23.8% (inactive) | -19.7% |  |  |
| Cc1ccc(C(C)C)c(OCC(=O)Nn2c(C)nc3ccccc3c2=O)c1 |  |  | inactive |  |
| O=S(=O)(c1ccccc1)c1nnn2c1nc(NC1CCN(Cc3ccccc3)CC1)c1cc(Cl)ccc12 |  | -5.44% |  | 18.4 µM (active) |
| Cc1ccc(S(=O)(=O)N2CCc3c2cc([N+](=O)[O-])cc3[N+](=O)[O-])cc1 | 9.86% (inactive) | 25.6% |  |  |
| O=C(CN1C(=O)NC2(CCCC2)C1=O)Nc1ccccc1-c1ccccc1 |  |  | inactive |  |
| Nc1[nH][nH]c(=O)c1N=Nc1cccc(Cl)c1 |  | 1.25% | inactive |  |
| CNC(=O)/C(C#N)=C/c1c(N2CCCCCC2)nc2ccccn2c1=O | 8.81% (inactive) | 0.926% |  |  |
| CC(OC(=O)c1nsc(Cl)c1Cl)C(=O)NCc1cccs1 (stereo not drawn) |  | 2.66% |  | 32.6 µM (active) |
